Laboratory results reported in the supplement of paper PMC7411054.

Tests used:
Assay in all cases: phenotypically active (imaging signature differs from DMSO and reproducible) at any of 0.3-9 uM (binary (1 = active, 0 = inactive)); higher = active
Conditions in all cases: treatment time: 24 h
[1] = tested on: A549-ACTB-RAB5A
Summary of the method: (§1)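 After 24 h at 0.3, 1, 3 or 9 µM, with four wells per treatment, fifteen gene-edited A549, HepG2 and WPMY1 reporter lines carrying BFP, GFP and RFP/FusionRed were imaged live. Each well's live-cell features were expressed relative to solvent control wells. Deviation required ≥3 of 4 wells past the 95th percentile of control Euclidean distances, and reproducibility a median replicate Pearson correlation over the 95th percentile of non-replicates. Phenotypic activity rested on both.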

[2] = tested on: A549-CANX-COX4
Summary of the method: as §1

[3] = tested on: A549-GM130-SQSTM1
Summary of the method: as §1

[4] = tested on: A549-TP53BP1-CLTA
Summary of the method: as §1

[5] = tested on: A549-TUBA1B-RELA
Summary of the method: as §1

[6] = tested on: HepG2-ACTB-RAB5A
Summary of the method: as §1

[7] = tested on: HepG2-CANX-COX4
Summary of the method: as §1

[8] = tested on: HepG2-GM130-SQSTM1
Summary of the method: as §1

[9] = tested on: HepG2-TP53BP1-CLTA
Summary of the method: as §1

[10] = tested on: HepG2-TUBA1B-RELA
Summary of the method: as §1

[11] = tested on: WPMY1-ACTB-RAB5A
Summary of the method: as §1

[12] = tested on: WPMY1-CANX-COX4
Summary of the method: as §1

[13] = tested on: WPMY1-GM130-SQSTM1
Summary of the method: as §1

[14] = tested on: WPMY1-TP53BP1-CLTA
Summary of the method: as §1

[15] = tested on: WPMY1-TUBA1B-RELA
Summary of the method: as §1

Measured: phenotypically active

COc1cc2c(NC3CCN(C)CC3)nc(N3CCCN(C)CC3)nc2cc1OCCCN(C)C
inactive: [1] 0 | [2] 0 | [3] 0 | [4] 0 | [5] 0 | [6] 0 | [7] 0 | [8] 0 | [9] 0 | [10] 0 | [11] 0 | [12] 0 | [13] 0 | [14] 0 | [15] 0

CCCN(CCC)CCc1cccc2c1CC(=O)N2 [ropinirole]
inactive: [1] 0 | [2] 0 | [3] 0 | [4] 0 | [5] 0 | [6] 0 | [7] 0 | [8] 0 | [9] 0 | [10] 0 | [11] 0 | [12] 0 | [13] 0 | [14] 0 | [15] 0

O=C(NCC1CCCCN1)c1cc(OCC(F)(F)F)ccc1OCC(F)(F)F (stereo not given) [flecainide]
inactive: [1] 0 | [2] 0 | [3] 0 | [4] 0 | [5] 0 | [6] 0 | [7] 0 | [8] 0 | [9] 0 | [10] 0 | [11] 0 | [12] 0 | [13] 0 | [14] 0 | [15] 0

COc1cc(C=O)c([N+](=O)[O-])cc1OC
inactive: [1] 0 | [2] 0 | [3] 0 | [4] 0 | [5] 0 | [6] 0 | [7] 0 | [8] 0 | [9] 0 | [10] 0 | [11] 0 | [12] 0 | [13] 0 | [14] 0 | [15] 0

COc1ncc2cc(C(=O)Nc3cc(C(=O)NCc4cccc(Cl)c4)ccc3Cl)c(=O)[nH]c2n1
inactive: [1] 0 | [2] 0 | [3] 0 | [4] 0 | [5] 0 | [6] 0 | [7] 0 | [8] 0 | [9] 0 | [10] 0 | [11] 0 | [12] 0 | [13] 0 | [14] 0 | [15] 0

O=C1N[C@@H]2[C@@H](O)[C@@H](O)[C@H](O)[C@@H](CO)N2C1=O [Kifunensine]
inactive: [1] 0 | [2] 0 | [3] 0 | [4] 0 | [5] 0 | [6] 0 | [7] 0 | [8] 0 | [9] 0 | [10] 0 | [11] 0 | [12] 0 | [13] 0 | [14] 0 | [15] 0

CC1(C)CCC(C)(C)c2cc(C3(c4ccc(C(=O)O)cc4)OCCO3)ccc21
inactive: [1] 0 | [2] 0 | [3] 0 | [4] 0 | [5] 0 | [6] 0 | [7] 0 | [8] 0 | [9] 0 | [10] 0 | [11] 0 | [12] 0 | [13] 0 | [14] 0 | [15] 0

CCO[C@@H](Cc1ccc(OCCc2ccc(OS(C)(=O)=O)cc2)cc1)C(=O)O [Tesaglitazar]
inactive: [1] 0 | [2] 0 | [3] 0 | [4] 0 | [5] 0 | [6] 0 | [7] 0 | [8] 0 | [9] 0 | [10] 0 | [11] 0 | [12] 0 | [13] 0 | [14] 0 | [15] 0

O=C(Cn1ccnc1[N+](=O)[O-])NCc1ccccc1 [benznidazole]
inactive: [1] 0 | [2] 0 | [3] 0 | [4] 0 | [5] 0 | [6] 0 | [7] 0 | [8] 0 | [9] 0 | [10] 0 | [11] 0 | [12] 0 | [13] 0 | [14] 0 | [15] 0

CCC[C@H](N[C@@H](C)C(=O)N1[C@H](C(=O)O)C[C@@H]2CCCC[C@@H]21)C(=O)OCC [perindopril]
inactive: [1] 0 | [2] 0 | [3] 0 | [4] 0 | [5] 0 | [6] 0 | [7] 0 | [8] 0 | [9] 0 | [10] 0 | [11] 0 | [12] 0 | [13] 0 | [14] 0 | [15] 0

CC(C(=O)O)c1cccc(C(=O)c2ccccc2)c1 (stereo not given) [ketoprofen]
inactive: [1] 0 | [2] 0 | [3] 0 | [4] 0 | [5] 0 | [6] 0 | [7] 0 | [8] 0 | [9] 0 | [10] 0 | [11] 0 | [12] 0 | [13] 0 | [14] 0 | [15] 0

Cc1cccc(Nc2cc(Cl)nc(SCC(=O)O)n2)c1C
inactive: [1] 0 | [2] 0 | [3] 0 | [4] 0 | [5] 0 | [6] 0 | [7] 0 | [8] 0 | [9] 0 | [10] 0 | [11] 0 | [12] 0 | [13] 0 | [14] 0 | [15] 0

CC(C)(C#N)c1cc(Cn2cncn2)cc(C(C)(C)C#N)c1 [Anastrozole]
inactive: [1] 0 | [2] 0 | [3] 0 | [4] 0 | [5] 0 | [6] 0 | [7] 0 | [8] 0 | [9] 0 | [10] 0 | [11] 0 | [12] 0 | [13] 0 | [14] 0 | [15] 0
